Assay outcomes: PubChem BioAssay, National Center for Advancing Translational Sciences (NCATS)
GALC G270D up: galactocerebrosidase G270D activity enhancement, cell-based; P54803; 145M-Twi-hGALC-G270D cells, HMU-beta-Gal fluorescence, 48 h; Potency, µM (series often up to 57.5 µM), actives largely listed as activators; actives 0.1% (n = 45,000); AID 1159614; note: potency is the fitted concentration of half-maximal effect; 0% is about no effect; nearly all actives have a fitted effect of over 65% in size
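qHTS, 1536-well; 145M-Twi-hGALC-G270D cells (WT line also made) in DMEM/F12 + 10% FBS; compound incubation on live cells; HMU-β-gal 0.1 mM final, pH 5.2, NaTC; carbonate stop; fluorescence increase = enhanced residual activity.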
NTMT1 inh: NTMT1 methyltransferase inhibition. Potency, µM (top dose mostly 114 µM), without a hit: top-dose activity change, negative = inhibition, most hits filed as inhibitors. actives 2.5% (n = 59,000). NTMT1 MTase-Glo SAH luminescence, purified enzyme. Q9BV86;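 note: potency is the fitted concentration of half-maximal effect; plate controls were DMSO vehicle for no effect and no enzyme for full effect; nearly all actives have a fitted effect of over 65% in size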
Target sequence (Q9BV86 whole entry, looked up): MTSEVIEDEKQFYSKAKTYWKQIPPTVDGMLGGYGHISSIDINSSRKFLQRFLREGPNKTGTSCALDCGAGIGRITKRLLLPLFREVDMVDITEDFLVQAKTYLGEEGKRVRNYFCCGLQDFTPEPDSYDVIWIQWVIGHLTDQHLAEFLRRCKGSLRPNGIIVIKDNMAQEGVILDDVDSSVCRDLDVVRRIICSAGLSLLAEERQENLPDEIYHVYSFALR
HTT promoter inh: inhibitors of huntingtin promoter activity | HEK293 HTT promoter firefly luciferase reporter, 24 h | Potency, µM (top dose mostly 57.5 µM), for inactives: at the top dose activity change, negative = inhibition, most hits filed as inhibitors | actives 0.93% (n = 48,000) | AID 1508623; note: potency is the fitted concentration of half-maximal effect; nearly all actives have a fitted effect of over 50% in size
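HEK293 Fluc reporter, 2,500 cells/well, 24 h pre-culture; cpds up to 57.5 uM final, 24 h 37 degrees C; Dual-Glo, 10 min RT; normalized vehicle = 0%, zero RLU = -100%.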
FH mod: Identification of activators of human fumarate hydratase by quantitative high-throughput screening | AID 1347055, 2019 | actives 0.22% (n = 54,000) | Fumarate hydratase, mitochondrial (Homo sapiens), P07954 | FH coupled MDH/diaphorase resazurin fluorescence, 15 min | Potency, µM (top dose mostly 79.9 µM), for the others: top-dose activity change, negative = inhibition, usual class: inhibitors; note: potency is the fitted concentration of half-maximal effect; % is set by controls: 0 for no effect and ±100 for the full control effect; the screen sought activators but most active calls are inhibition curves; nearly all actives have a fitted effect of over 45% in size
Target sequence (P07954 whole entry, looked up): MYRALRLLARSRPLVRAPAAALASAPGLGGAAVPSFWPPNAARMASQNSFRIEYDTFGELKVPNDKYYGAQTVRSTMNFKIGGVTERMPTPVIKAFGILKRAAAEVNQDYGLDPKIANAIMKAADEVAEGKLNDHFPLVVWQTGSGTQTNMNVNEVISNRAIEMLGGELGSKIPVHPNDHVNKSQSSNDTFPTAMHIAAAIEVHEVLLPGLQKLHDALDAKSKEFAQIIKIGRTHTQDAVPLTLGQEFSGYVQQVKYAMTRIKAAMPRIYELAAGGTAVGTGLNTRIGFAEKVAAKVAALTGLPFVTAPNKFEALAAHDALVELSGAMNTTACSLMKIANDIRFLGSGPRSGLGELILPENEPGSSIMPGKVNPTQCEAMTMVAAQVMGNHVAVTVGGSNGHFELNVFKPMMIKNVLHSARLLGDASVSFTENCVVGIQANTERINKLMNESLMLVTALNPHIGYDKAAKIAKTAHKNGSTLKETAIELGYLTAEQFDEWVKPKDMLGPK
GPR32 ag: activates human resolvin D1 receptor GPR32; activation, % at 76.9 µM; CHO-K1 GPR32 beta-arrestin PathHunter luminescence, 90 min; zero percent set by DMSO-only wells; actives 2.5% (n = 48,000);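 active = activation of at least 60% and not above a set upper limit, about 1 call in 100 departs from these limits; inconclusive = activation of 40% to 60%, or above that upper limit; inactive = activation under 40%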; note: 0% is about no effect
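CHO-K1 cells stably expressing ProLink-tagged GPR32 and Enzyme Activator-tagged beta-arrestin were seeded at 2,500 cells/well overnight, exposed to compounds for 90 min at 37 °C, then read by beta-Gal complementation chemiluminescence after 1 h detection reagent.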
HTT-AS act: HTT-AS promoter activation; HEK293 HTT-AS promoter firefly luciferase reporter, 24 h; response scale: percent change from vehicle, -100% = no light; Potency, µM (series often up to 57.5 µM), for inactives: at the top dose activity change, positive = activation, hits mostly activators; actives 0.24% (n = 48,000); note: potency is the fitted concentration of half-maximal effect; nearly all actives have a fitted effect of over 55% in size
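HEK293 luciferase promoter-reporter cells (2,500/well) plated 24 h, then compounds added at up to 57.5 uM final for 24 h at 37 °C. Firefly luminescence by Dual-Glo, normalized to vehicle (0%) and zero RLU (-100%).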
The depositor's hits bear a star; i = inactive; ? = inconclusive; . = no result shown; ! = not confirmed by another sample; [ ] = dose if it differs, or a comment. The list is not random: actives were taken first. Their share in the collection is about 4.7%. Unless noted, calls come from the whole dose curve; as a rule, active = well fitted curve in the direction sought with a large enough effect; inconclusive = small, poorly fitted or top-dose-only effect, or another doubt; inactive = no such curve, though single readings can be large; an effect the other way counts as inactive or inconclusive.

SMILES | GALC G270D up | NTMT1 inh | HTT promoter inh | FH mod | GPR32 ag | HTT-AS act
Cc1ccc(OCC(=O)Nc2ccc3c(c2)sc(=O)n3C)cc1 | i | 4% | -6% | -6% | 73* | -16%
CC(C)NCC(C(=O)N1CCN(c2ncnc3c2C(C)CC3O)CC1)c1ccc(Cl)cc1 (stereo not given) | . | 2%[57.5 µM] | . | 7% | . | .
CCCCCOc1ccc(-c2cc(-c3ccc(C(=O)N[C@H]4C[C@@H](O)[C@@H](O)NC(=O)C5[C@@H](O)[C@@H](C)CN5C(=O)C([C@H](O)CC(N)=O)NC(=O)C([C@H](O)[C@@H](O)c5ccc(O)c(OS(=O)(=O)O)c5)NC(=O)C5C[C@@H](O)CN5C(=O)C([C@@H](C)O)NC4=O)cc3)no2)cc1 (stereo not given in full) | . | 1%[29.8 µM] | . | -5%[53.3 µM] | . | .
CC(C)COc1ccc(C(=O)Nc2onc3c2CCCC3)cc1 | i | -3% | 0% | -30% | 114* | -17%
O=C(O)CCc1cccc(O)c1O[C@@H]1O[C@H](CO)[C@@H](O)[C@H](O)[C@H]1O | . | 15%[29.8 µM] | . | 2%[53.3 µM] | . | .
CCCCc1nc(C)c(CC(=S)N(C)C)c(=O)n1Cc1ccc(-c2ccccc2-c2nn[nH]n2)cc1 | . | -7%[57.5 µM] | . | 2% | . | .
O=C(O[C@@H]1O[C@H](CO)[C@@H](O)[C@H](O)[C@H]1O)c1c(O)cc(O)cc1/C=C/c1ccccc1 | . | 14%[29.8 µM] | . | 0%[53.3 µM] | . | .
COc1ccc(NC(=O)c2c(C)oc3ccc(O)c(CN4CCC(C)CC4)c23)cc1Cl | . | . | . | . | 83* | .
Cc1cc(/C=c2/sc3nc4ccccc4n3c2=O)c(C)n1-c1ccccc1 | . | ? | . | 5% | . | .
Cc1oc(-c2ccc(C(=O)Nc3cccc(C(F)(F)F)c3)cc2)nc1CSc1ccccc1 | i | 13% | 1.8µM* | ? | -16 | -89%
COCCn1c(SCC(=O)Nc2ccc(F)c(Cl)c2)nc2c(oc3ccccc32)c1=O | i | 79µM* | 4% | -3% | 9 | -45%
C=C1CCC2(C(=O)OC3OC(CO)C(O)C(O)C3O)CCC3(C)C(=CCC4C5(C)CCC(OC6OC(CO)C(OC7OC(C)C(O)C(O)C7O)C(OC7OCC(O)C(O)C7O)C6O)C(C)(C)C5CCC43C)C2C1 (stereo not given) | . | 15%[12.6 µM] | . | -7%[20.6 µM] | . | .
CCc1ccccc1NC(=O)c1ccc2[nH]c(C)c(C)c2c1 | i | -2% | 54% | -16% | 7 | 8.9µM*
CC(C)(C)c1ccc(S(=O)(=O)Nc2ccc(Cl)cc2C(=O)c2cc[n+]([O-])cc2)cc1 | . | 5%[57.5 µM] | . | -4% | . | .
COc1ccc(Cn2c(CO)cnc2SCc2ccc(F)cc2)cc1 | i | 89µM* | 32µM* | 3% | ? | -32%
CCc1ccccc1NS(=O)(=O)c1ccc(OC)c2ncccc12 | i | 89µM* | -19% | -20% | 14 | -34%
C[C@@H]1O[C@@H](O[C@H]2CC[C@@]3(C)C(CC[C@]4(C)C3CC=C3[C@@H]5CC(C)(C)CC[C@]5(C(=O)O[C@@H]5O[C@H](CO)[C@@H](O)[C@H](O)[C@H]5O)CC[C@]34C)[C@]2(C)CO)[C@H](O)[C@H](O[C@@H]2O[C@H](CO)[C@@H](O)[C@H](O)[C@H]2O)[C@H]1O (stereo not given in full) | . | ? | . | -2%[20.6 µM] | . | .
CC(C)N(CCCNC(=O)Nc1ccc(C(C)(C)C)cc1)C[C@H]1O[C@@H](n2cc(Br)c3c(N)ncnc32)[C@H](O)[C@@H]1O | . | 8.9µM* | . | 3% | . | .
O=C(CC1CC(c2ccc(F)cc2F)=NO1)N1CCOCC1 (stereo not given) | . | 2%[57.5 µM] | . | ? | . | .
Cc1cccc(Oc2cnc(=O)[nH]c2)c1 | . | 3%[57.5 µM] | . | 7% | . | .
Cc1nn2c(=O)cc(COC(=O)c3cccc(NC(=O)COc4ccc(C)c(C)c4)c3)nc2s1 | i | -7% | -4% | -22% | -14 | 4%
CC1(C)C2CC=C(COC3OC(COC4OCC(O)(CO)C4O)C(O)C(O)C3O)C1C2 (stereo not given) | . | 18%[29.8 µM] | . | -4%[53.3 µM] | . | .
CCc1cccc(NS(=O)(=O)c2ccc(-n3cccn3)cc2)c1 | i | 0% | 35µM* | -13% | 86* | -40%
CCOCc1cc(CN2CCN(c3ccccc3OC)CC2)c(O)c2ncccc12 | i | 0% | 11µM* | ? | -23 | -36%
COc1cccc(-c2nnc(SCC(=O)N(C)C3CCCCC3)o2)c1 | i | -1% | 8% | -3% | 72* | 1%
SMILES | GALC G270D up | NTMT1 inh | HTT promoter inh | FH mod | GPR32 ag | HTT-AS act
CCC(C=C[C@@H]1OC(=O)C=C[C@H]1C)=C[C@H](C)CC=CC(C)=C[C@@H](C)C(=O)[C@@H](C)[C@H](O)[C@@H](C)CC(C)=CC(=O)O | . | 1µM* | ? | -12%[2.79 µM] | . | -36%[2.23 µM]
CN(C)c1ccnc2sc3c(=O)n(N4CCCCCC4)cnc3c12 | . | -7%[57.5 µM] | . | -3% | . | .
CCOc1ccc(CNC(=O)C2CCCN(c3nn4cc(-c5ccc(F)cc5)nc4s3)C2)cc1 (stereo not given) | i | ? | ? | -4% | 6 | -62%
CN(C)S(=O)(=O)N(CC(=O)NCCSc1ccc(Cl)cc1)c1ccccc1 | i | -2% | -17% | -6% | 70* | -19%
Cc1ccc(Cl)cc1-n1ncc2c(N3CCN(Cc4ccccc4)CC3)ncnc21 | i | -3% | 13µM* | ? | 85* | -95%
CCNC(=O)OC1CCN(c2nncc3cc(OC)c(OC)cc23)CC1 | . | ? | . | 0% | . | .
Nc1ncnc2nc(-c3ccc(N4CCOCC4)nc3)cc(-c3cccc(Br)c3)c12 | . | 1.1µM* | 15% | 3% | 3 | -35%
O=C(CN1CCN(Cc2ccc(F)cc2Cl)C1=O)NCCc1ccc(Cl)cc1 | i | 3% | -11% | -7% | 44 | -5%
COc1ccc(-c2c(C)c3ccc(O)c(CN4CCCCC4)c3oc2=O)cc1OC | i | -10% | -14% | 9% | -5 | -9%
Cc1cc(C)c(Cn2c(CCNC(=O)c3ccco3)nc3ccccc32)c(C)c1 | . | . | . | . | 68* | .
CC1(C)SCCN(S(=O)(=O)c2ccc(OCC#CCO)cc2)[C@H]1C(=O)NO | . | 3% | . | . | . | .
c1cc(-c2cc(C3CCNCC3)[nH]n2)ccn1 | . | 8%[29.8 µM] | . | 9%[53.3 µM] | . | .
C[N+]1(C)[C@@H]2CC[C@H]1CC(OC(=O)C(O)c1ccccc1)C2 (stereo not given in full) | . | 3%[57.5 µM] | . | 6% | . | .
CCOc1ccccc1C(=O)N1CCC(c2nc3ccccc3o2)CC1 | i | 89µM* | -20% | -6% | 1 | -34%
CC(C)c1ccc(Cn2ccc3c4c(N)nc(NC5CC5)nc4ccc32)cc1 | . | 25µM*! | -19% | -10%[53.3 µM] | . | -26%
Cc1nn(C)c2c1c(C(F)(F)F)cc(=O)n2CC(=O)N1CCCCC1C (stereo not given) | i | 7% | -2% | 4% | 80* | -14%
CC(CNc1nc2ccccc2c2nc(-c3ccccc3)nn12)c1ccccc1 (stereo not given) | 25µM* | 12% | -11% | -24% | -5 | -7%
Cc1cccc(N2CCN(C(=O)CCCn3c(=O)[nH]c4ccsc4c3=O)CC2)c1C | i | 1% | -11% | -20% | 19 | -27%
